We go through 38 compounds from PubChem BioAssay (NCATS).

Records with an inconclusive call do not appear. A number with no mark means an inactive call. The source made the active and inactive calls. Calls come from the whole dose curve; as a rule, active = well fitted inhibition curve with a large enough effect; inconclusive = small, poorly fitted or top-dose-only effect; inactive = flat fitted curve, though single readings scatter.
% is set by controls: 0 for no effect and ±100 for the full control effect.

The target of the experiment is Glutathione peroxidase 1 (Homo sapiens) (UniProt P07203). The experiment in a line: Primary qHTS Assay for Inhibitors of Recombinant Selenoprotein Glutathione Peroxidase 1 (GPX1) (AID 1845191). Note: nearly all actives have a fitted effect of over 65% in size. The note with it: recombinant GPX1, GR-coupled NADPH fluorescence, 15 min; series mostly up to 48.8 µM; activity, negative = inhibition: at the top concentration. A digest of the protocol: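 GPX1 10 nM, GR 100 nM, GSH 1 mM, NADPH 0.5 mM, CHP 0.5 mM (final). 30-min cpd preincubation, RT. Ex340/Em450 read t=0, t=15 min.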
Sequence of Glutathione peroxidase 1 (Homo sapiens) (P07203 whole entry, looked up): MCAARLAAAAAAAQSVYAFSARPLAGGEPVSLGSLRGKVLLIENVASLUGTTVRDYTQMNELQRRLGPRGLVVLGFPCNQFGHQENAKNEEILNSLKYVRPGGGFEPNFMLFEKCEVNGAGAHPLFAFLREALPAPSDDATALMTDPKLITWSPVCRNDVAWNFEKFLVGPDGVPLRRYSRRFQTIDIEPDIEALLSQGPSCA
Turning to `C#CC(N)CCC(=O)O` (stereo not drawn), the outcome was inactive. Take `COc1ccc(CCN(C)CCc2ccc(OC)c(OC)c2)cc1OC`: the “activity, negative = inhibition” value was -4.9%. Take `NCCCCN`: the “activity, negative = inhibition” value was -23.5%. Consider `c1ccc(C(NCCNC(c2ccccc2)c2ccccc2)c2ccccc2)cc1`, for which the result was inactive. In the case of `O=C1C2C=CC=CC2=NC(=S)N1CCN1CCC(=C(c2ccc(F)cc2)c2ccc(F)cc2)CC1` (stereo not drawn), the “activity, negative = inhibition” value is 1.21%. `N#Cc1cc2nc(O)c(O)nc2cc1[N+](=O)[O-]`: the outcome was inactive.

`CCCOC(=O)c1c(-c2ccccc2)nc(CC)c(C(=O)SCC)c1CCC`: the result was inactive. Turning to `Cc1nc2n(c(=O)c1CCN1CCC(c3noc4cc(F)ccc34)CC1)CCCC2O` (stereo not drawn), the “activity, negative = inhibition” value was -12.1%. Consider `COc1ccc(-c2ccc(N)[n+](CCCC(=O)O)n2)cc1`, for which the “activity, negative = inhibition” value was -9.45%. Regarding `CNc1cc(NS(=O)(=O)c2ccc(N)cc2)nc(NC)n1`, the “activity, negative = inhibition” value was -14.3%. Same read-out and setting: next, `Nc1nc2c(cnn2CCc2ccccc2)c2nc(-c3ccco3)nn12`: 2.08%.

`Cn1c(=O)[nH]c2ncn(C)c2c1=O`: the outcome was inactive.

As to `O=C(O)C1CN(CCCP(=O)(O)O)CCN1` (stereo not drawn), the outcome was inactive. `N[C@@H](Cc1c[nH]c2ccccc12)C(=O)O`: the result was inactive. Turning to `NCC(O)(CS(=O)(=O)O)c1ccc(Cl)cc1` (stereo not drawn), the outcome was inactive.

Consider `O=C(O)c1cc(=O)cc(C(=O)O)[nH]1`, for which the outcome was inactive.

Consider `Cc1cc2c(cc1Cl)N(C(=O)Nc1ccnc3ccccc13)CC2`, for which the “activity, negative = inhibition” value was -23.8%.

Take `Cn1cc(C(F)(F)F)nc1-c1ccc(OCC(O)CNCCOc2ccc(O)c(C(N)=O)c2)cc1` (stereo not drawn): the “activity, negative = inhibition” value is -6.64%. `CCN(c1nc(N)c(C(=O)N=C(N)N)nc1Cl)C(C)C`: the “activity, negative = inhibition” value is -4.83%. Take `CCCCOc1cc(CC2CNC(=O)N2)ccc1OC` (stereo not drawn): the result was inactive. For the compound `N[C@H](C(=O)O)[C@H](O)C(=O)O`, the “activity, negative = inhibition” value is -15.1%.

As for `CC(C)(C)NCC(O)COc1cccc2[nH]c(=O)[nH]c12` (stereo not drawn), the outcome was inactive. On to `O=c1[nH]c(=O)c2nc3ccccc3nc2[nH]1`, for which the outcome was inactive. In the case of `C[C@@H](NCCc1ccc(O)cc1)[C@@H](O)c1ccc(O)cc1`, the “activity, negative = inhibition” value was 1.86%.

As to `Nc1nc2[nH]c(=O)cnc2c(=O)[nH]1`, the outcome was inactive.

As to `Cc1ccc([N+](=O)[O-])cc1S(=O)(=O)N(C)C`, the result was inactive. For the compound `CCCCCCCCCC[Si](C)(C)CCC(=O)NC(Cc1ccc(C)cc1)c1ccccc1` (stereo not drawn), the outcome was inactive. With `c1ccc2c(c1)CC(N1CCN(c3cccc4c3OCCO4)CC1)C2`, the outcome was inactive. The same measure, in the same setting: with `NC1CCN(O)C1=O` (stereo not drawn) the entry was “inactive”; with `COc1cc(CC(=O)O)ccc1O`, “inactive”. `NCCCCN=C(N)N`: the outcome was inactive. `CC[N+](CC)(CC)CC(=O)Nc1c(C)cccc1C`: the “activity, negative = inhibition” value is 4.28%.

As to `NCCNS(=O)(=O)c1cccc2c(Cl)cccc12`, the result was inactive. Take `O=c1onc2cnc3ccccc3n12`: the outcome was inactive.

`O=c1ccn([C@@H]2O[C@H](COP(=O)(O)OP(=O)(O)O)[C@@H](O)[C@H]2O)c(=O)[nH]1`: the “activity, negative = inhibition” value is -25.9%. Take `CCCCCC[C@@H]([C@@H](C)O)n1cnc2c(N)ncnc21`: the “activity, negative = inhibition” value was -8.6%. On to `Cn1c(=O)c2c(nc(/C=C/c3cccc(Cl)c3)n2C)n(C)c1=O`, for which the outcome was inactive. `O[Si](CCCN1CCCCC1)(c1ccc(F)cc1)C1CCCCC1` (stereo not drawn): the “activity, negative = inhibition” value is 4.16%.
